Measurements published in article PMC12751014, “Non-Catalytic Inhibitors of the p38/MK2 Interface: Repurposing Approved Drugs to Target Neuroinflammation in Alzheimer’s Disease” (Journal of Medicinal Chemistry, 2025).
In all, about 1,900 compounds went through this assay and about 50 (3%) showed an effect of 50% or more. This is one part of a sample in which strong results are shown more often than they occur. *1 amine or outer side, *2 acyl side, *3 side chain or, on linkers, in order; H or OH if unused. Where a SMILES comes first, the peptide text is derived from it. Bridges are numbered along the chain shown (N, C = ends). [ ]: non-standard residue; d: D form. The star is where a group is joined. ξ: configuration not given here. pTerphenylCO(4''-OnC5H11) = CCCCCOc1ccc(-c2ccc(-c3ccc(C(=O)*)cc3)cc2)cc1; ξOrn(4,5-diOH) = O=C(C(CC(O)C(O)N[*:3])N[*:1])[*:2]; ξhTyr(βξ-OH,γξ-OH) = NC(C(=O)O)C(O)C(O)c1ccc(O)cc1; ξPro(3ξ-OH,4ξ-Me) = CC1CNC(C(=O)O)C1O; Hyp = O=C(O)[CH]1C[CH](O)CN1

What follows are compounds tested against p38/MK2 protein–protein interaction (VF-p38α / GST-MK2) (Homo sapiens, UniProt Q16539) (assay: primary screen, percent of control activity; higher = less effect of the substance).
Parameters: species or system HEK293T cell lysate transfected with VF-p38α and GST-MK2; unclear (methods say 'quintuplet replicates')
Procedure: The TR-FRET assay was conducted in a 1536-well plate (Corning, catalog no. 3724) with HEK293T cell lysate transfected with VF-p38α and GST-MK2. Cell-lysate concentration was optimized with a titration experiment. Anti-Flag-Tb and anti-GST-d2 antibodies (Revvity, catalog no. 61FGBTLB) were used to couple p38α and MK2, respectively. A multiple-drop Combi dispenser (Thermo Scientific) combined reaction mixtures in quintuplet replicates. The TR-FRET signals were measured using a BMG Labtech PHERAstar FSX plate reader and normalized to the percent of DMSO control.

p38/MK2 protein–protein interaction (VF-p38α / GST-MK2), sequence (Q16539 2-360 limits assumed): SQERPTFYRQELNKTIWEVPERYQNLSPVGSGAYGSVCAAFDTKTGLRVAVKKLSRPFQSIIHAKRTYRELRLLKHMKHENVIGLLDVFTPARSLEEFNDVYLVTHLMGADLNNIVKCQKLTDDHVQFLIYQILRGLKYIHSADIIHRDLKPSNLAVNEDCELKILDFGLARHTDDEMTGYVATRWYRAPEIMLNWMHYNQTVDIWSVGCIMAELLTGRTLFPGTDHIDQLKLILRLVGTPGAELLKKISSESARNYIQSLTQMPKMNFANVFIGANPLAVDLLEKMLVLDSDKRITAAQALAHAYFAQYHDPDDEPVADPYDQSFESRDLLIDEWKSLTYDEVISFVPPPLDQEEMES

Compared with CC(=O)OC1(C(C)=O)CCC2C3C=C(C)C4=CC(=O)CCC4(C)C3CCC21C (stereo not drawn), CC12CCC3c4ccc(O)cc4CCC3C1CCC2=O (stereo not drawn) is lower in Pct of control: 106% for the first, 88.5% for the second.

Compared with Cc1c(NC(=O)c2ccc(C(C)(C)C)cc2)cccc1-c1cn(C)c(=O)c(Nc2ccc(C(=O)N3CCOCC3)cc2)n1, CNCc1ccc(C)c(NC(=O)c2ccc(Nc3nc(-c4ccccc4)c4ccccc4n3)cc2)c1 is higher in Pct of control: 104% for the first, 120% for the second.

First: O=C1C(Cl)=C(N2CCOCC2)C(=O)N1c1ccc(Cl)c(Cl)c1
Second: CS(=O)(=O)N1CCc2c(-c3cnc(N)nc3)nc(N3CCOCC3)nc21
The Pct of control of the first is lower: 35.9% for the first, 81.8% for the second.

Compared with COc1ccc(-c2nc3ccc(C4=NNC(=O)CC4C)cc3[nH]2)cc1 (stereo not drawn), N#Cc1c(O)c2c(-c3ccc(-c4ccccc4O)cc3)csc2[nH]c1=O is higher in Pct of control: 74.1% for the first, 94.7% for the second.

Going from CN1C(C(=O)Nc2ccccn2)=C(O)c2sc(Cl)cc2S1(=O)=O to CN(C)CCC(c1ccc(Cl)cc1)c1ccccn1.O=C(O)C=CC(=O)O (stereo not drawn), the Pct of control falls from 94.2% to 93.2%.

First: CC(=O)Nc1nc2c(Oc3cc(-c4ccc(C(F)(F)F)cc4)ncn3)cccc2s1
Second: CS(=O)(=O)c1ccc(-c2cnc(N)c(C(=O)Nc3ccccc3)n2)cc1
The Pct of control of the first is higher: 108% for the first, 101% for the second.

Going from CC(=O)O.CC(=O)O.CCC(C)CC(C)CCCCCCCCC(=O)NC1CC(O)C(NCCN)NC(=O)C2C(O)CCN2C(=O)C(C(O)CCN)NC(=O)C(C(O)C(O)c2ccc(O)cc2)NC(=O)C2CC(O)CN2C(=O)C(C(C)O)NC1=O (stereo not drawn) to CCCCCOc1ccc(-c2ccc(-c3ccc(C(=O)NC4CC(O)C(O)NC(=O)C5C(O)C(C)CN5C(=O)C(C(C)O)NC(=O)C(C(O)C(O)c5ccc(O)cc5)NC(=O)C5CC(O)CN5C(=O)C(C(C)O)NC4=O)cc3)cc2)cc1 (stereo not drawn) ({pTerphenylCO(4''-OnC5H11)}-[ξOrn(4,5-diOH)]T[Hyp][ξhTyr(βξ-OH,γξ-OH)]T[ξPro(3ξ-OH,4ξ-Me)]; lactam 1-C; configuration not given here), the Pct of control falls from 114% to 11.4%.

Compared with O=C(c1ccc(F)cc1)C1CCN(CCn2c(=O)[nH]c3ccccc3c2=O)CC1, O=c1[nH]c2ccccc2n1CCCN1CCC(n2c(=O)[nH]c3cc(Cl)ccc32)CC1 is higher in Pct of control: 84.3% for the first, 91.8% for the second.

Going from Cc1ccccc1-n1c(Cn2ncc3c(N)ncnc32)nc2cccc(C)c2c1=O to Cc1cc(Nc2ccc(NC(=O)c3ccc(Nc4ccnc5ccccc45)cc3)cc2)nc(N)n1, the Pct of control falls from 93.1% to 17.7%.

Going from CN(C)CCCN1c2ccccc2Sc2ccc(Cl)cc21.Cl to CCNCC.O=C(O)Cc1ccccc1Nc1c(Cl)cccc1Cl, the Pct of control rises from 90.9% to 95.1%.

Going from Br.Cc1ccc(C(=O)Cn2c3c(sc2=N)CCCC3)cc1 to Cc1cc(C(=O)CN2CCCC2)c(C)n1-c1ccc(F)cc1, the Pct of control falls from 96.8% to 88.5%.

First: CC(=O)Nc1ccc(C(=O)Nc2ccccc2N)cc1
Second: Nc1ccccc1NC(=O)c1ccc(CNC(=O)OCc2cccnc2)cc1
The Pct of control of the first is higher: 96.8% for the first, 96.2% for the second.

Going from CCCCCCCCCCCC1=C(O)C(=O)C=C(O)C1=O to CCCCCCCCc1ccc(CCC(N)(CO)CO)cc1.Cl, the Pct of control rises from 42% to 203%.

Compared with CS(=O)(=O)Nc1ccc([N+](=O)[O-])cc1Oc1ccccc1, CS(=O)(=O)c1ccc(C2=C(c3ccccc3)C(=O)OC2)cc1 is lower in Pct of control: 95.3% for the first, 26.5% for the second.

First: Cc1onc(-c2ccccc2)c1-c1ccc(S(N)(=O)=O)cc1
Second: O=C(C=Cc1cccc(S(=O)(=O)Nc2ccccc2)c1)NO
The Pct of control of the first is lower: 91.8% for the first, 103% for the second.

First: O=C(c1ccccc1)c1ccc2n1CCC2C(=O)O (stereo not drawn)
Second: N#CC(=Cc1ccc(O)c(O)c1)C(=O)NCc1ccccc1
The Pct of control of the first is higher: 97.5% for the first, 95.3% for the second.

Compared with O=c1cc[nH]c(=S)[nH]1, OCc1c[nH]c2ccccc12 is lower in Pct of control: 98.2% for the first, 76.2% for the second.

Going from O=C1c2c(O)ccc(O)c2C(=O)c2c(NCCNCCO)ccc(NCCNCCO)c21 to Cl.Cl.O=C1c2c(O)ccc(O)c2C(=O)c2c(NCCNCCO)ccc(NCCNCCO)c21, the Pct of control rises from 45.7% to 92%.

First: Cc1c(CN2CCN(C(=O)C(C)O)CC2)sc2c(N3CCOCC3)nc(-c3cnc(N)nc3)nc12 (stereo not drawn)
Second: COc1cc2nc(N3CCN(C(=O)C4CCCO4)CC3)nc(N)c2cc1OC.Cl.O.O (stereo not drawn)
The Pct of control of the first is higher: 96.8% for the first, 23.3% for the second.

Compared with CCC(NC(C)C)C(O)c1ccc(O)c(O)c1.CS(=O)(=O)O (stereo not drawn), COc1cc(C(C)=O)ccc1O is higher in Pct of control: 90% for the first, 90.4% for the second.

Going from NC(=O)c1cccc(-c2cccc(OC(=O)NC3CCCCC3)c2)c1 to Cc1cc(-c2ncc(CC(=O)Nc3ccc(-c4cnccn4)cn3)cc2C)ccn1, the Pct of control rises from 91.2% to 98%.

Going from COc1cc(=C2C=c3ccccc3=N2)[nH]c1=Cc1[nH]c(C)cc1C.CS(=O)(=O)O to COc1cc2nc(N3CCN(C(=O)C4COc5ccccc5O4)CC3)nc(N)c2cc1OC.CS(=O)(=O)O (stereo not drawn), the Pct of control rises from 37.5% to 41.5%.

Going from CCOc1cc(N)c(Cl)cc1C(=O)NCC1CN(Cc2ccc(F)cc2)CCO1.O=C(O)CC(O)(CC(=O)O)C(=O)O (stereo not drawn) to CCOC(=O)C1=C(COCCN)NC(C)=C(C(=O)OC)C1c1ccccc1Cl.O=S(=O)(O)c1ccccc1 (stereo not drawn), the Pct of control falls from 96.8% to 91.6%.

First: Cc1coc2c1C(=O)C(=O)c1c-2ccc2c1CCCC2(C)C
Second: COc1cccc2c1C(=O)c1c(O)c3c(c(O)c1C2=O)CC(O)(C(=O)CO)CC3OC1CC(N)C(OC2CCCCO2)C(C)O1 (stereo not drawn)
The Pct of control of the first is higher: 79.4% for the first, 56.6% for the second.

Going from CCOC(=O)n1ccn(C)c1=S to CN(C)CCc1ccc(O)cc1, the Pct of control falls from 98.2% to 89.6%.

First: CN(C)C1C(=O)C(C(N)=O)=C(O)C2(O)C(=O)C3=C(O)c4c(O)cccc4C(C)(O)C3C(O)C12 (stereo not drawn)
Second: CN(C)C1C(=O)C(C(N)=O)=C(O)C2(O)C(=O)C3=C(O)c4c(O)cccc4C(C)(O)C3C(O)C12.O.O (stereo not drawn)
The Pct of control of the first is higher: 90.8% for the first, 48.8% for the second.

Compared with C=C1c2cccc(O)c2C(O)=C2C(=O)C3(O)C(O)=C(C(N)=O)C(=O)C(N(C)C)C3C(O)C12.Cl (stereo not drawn), O=C1c2c(O)cc(O)cc2O[C@H](c2cc(O)c(O)c(O)c2)[C@H]1O is higher in Pct of control: 52.5% for the first, 71.3% for the second.

First: COc1ccc(CCC(=O)c2c(O)cc(OC3OC(CO)C(O)C(O)C3OC3OC(C)C(O)C(O)C3O)cc2O)cc1O (stereo not drawn)
Second: COc1ccc(C2CC(=O)c3c(O)cc(O)cc3O2)cc1O (stereo not drawn)
The Pct of control of the first is higher: 94.3% for the first, 90.9% for the second.

Going from CC(C)NC[C@H](O)COc1ccc(CCOCC2CC2)cc1.Cl [S4085] to CN(C)CC(c1ccc(O)cc1)C1(O)CCCCC1 (stereo not drawn), the Pct of control rises from 94.4% to 98.6%.

First: COc1ccc(S(=O)(=O)N(C(C)=O)c2ccccc2C=Cc2cc[n+]([O-])cc2)cc1
Second: O=C(O)c1ccc(N2C(=O)C(=Cc3ccc(-c4ccc([N+](=O)[O-])cc4)o3)C=C2c2ccccc2)cc1
The Pct of control of the first is higher: 89.4% for the first, 24.8% for the second.

First: O=C(c1cncc(Br)c1)N1CCC(N2CCCC2)CC1
Second: CC1CCc2c(N3CCC(O)CC3)c(F)cc3c(=O)c(C(=O)O)cn1c23 (stereo not drawn)
The Pct of control of the first is lower: 85.2% for the first, 90.3% for the second.

First: Cc1cc2c(C(=O)NC[C@H](C)c3ccccc3)c(O)c(O)cc2c(O)c1-c1c(C)cc2c(C(=O)NC[C@H](C)c3ccccc3)c(O)c(O)cc2c1O
Second: CC(NC(=O)C(O)c1cc(F)cc(F)c1)C(=O)NC1C(=O)N(C)c2ccccc2-c2ccccc21 (stereo not drawn)
The Pct of control of the first is lower: 36.8% for the first, 105% for the second.

First: Nc1ncnc2c1ncn2[C@@H]1O[C@H](CO)[C@@H](O)[C@@H]1O [S1784]
Second: COc1c(C)cnc(Cn2cnc3c(Cl)nc(N)nc32)c1C
The Pct of control of the first is lower: 91.5% for the first, 111% for the second.

First: CN(C)CCOC(C)(c1ccccc1)c1ccccn1.O=C(O)CCC(=O)O (stereo not drawn)
Second: CCCC(NC(=O)C(C#N)=Cc1cccc(Br)n1)c1ccccc1 (stereo not drawn)
The Pct of control of the first is higher: 101% for the first, 20.3% for the second.

Going from O=C(OC1Cc2c(O)cc(O)cc2OC1c1cc(O)c(O)c(O)c1)c1cc(O)c(O)c(O)c1 (single isomer, unassigned; (-)) to O=C1Nc2ccc(I)cc2C1=Cc1cc(Br)c(O)c(Br)c1, the Pct of control rises from 32.5% to 43.6%.

First: CC12CC3CC(C)(C1)CC(N)(C3)C2.Cl
Second: Cl.OC(CCN1CCCCC1)(c1ccccc1)C1CC2C=CC1C2 (stereo not drawn)
The Pct of control of the first is lower: 94.2% for the first, 117% for the second.

Going from COC1C=CC=C(C)C(=O)NC2=CC(=O)C(NCCN(C)C)=C(CC(C)CC(OC)C(O)C(C)C=C(C)C1OC(N)=O)C2=O.Cl (stereo not drawn) to COc1cc2nc(N(C)CCCNC(=O)C3CCCO3)nc(N)c2cc1OC.Cl (stereo not drawn), the Pct of control falls from 96.9% to 17.9%.

Compared with c1ccc(CNc2nc(NCc3ccccc3)c3ccccc3n2)cc1, CC(NC(=O)C(C#N)=Cc1cccc(Br)n1)c1ccccc1 (stereo not drawn) is lower in Pct of control: 74.5% for the first, 24.1% for the second.

Going from CCn1nc(C(=O)O)c(=O)c2cc3c(cc21)OCO3 to CC(C)CCN1c2nc(Nc3cc(F)c(O)c(F)c3)ncc2N(C)C(=O)C1C (stereo not drawn), the Pct of control rises from 86.4% to 86.7%.
